The record followed here is ChEMBL document CHEMBL1201862, “PubChem BioAssay data set” (2004).

The campaign covered roughly 57,000 […]. About 2,300 (4%) were called active. Rule as the data show it: active = GI50 up to about 1.1 µM and inactive = higher. Not all results are given here. Measured potencies and affinities stand elsewhere.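 How tested: cells in 96-well plates exposed to compound for 48 hours at five concentrations. Abbreviation: GI50, concentration required for 50% inhibition of growth.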

This assay relates to SK-MEL-28. Description: NCI tumour cell line growth inhibition, 48 h.
The substance “[Bis(aminomethyl)diethylsilane]tetrachloroplatinum(IV), CHEMBL2146203” had a GI50 of 1.72 µM.

For the substance CISPLATIN, CHEMBL11359, the GI50 is 4.43 µM.

“[Bis(aminomethyl)tetramethylenesilane]dichloropaltinum(II), CHEMBL2146205” gave a GI50 of 20.3 µM.

Consider “[Bis(aminomethyl)pentamethylenesilane]dichloropaltinum(II), CHEMBL2146202”, for which the GI50 stood at 3.85 µM.

In the case of “[Bis(aminomethyl)ethylmethylsilane]tetrachloroplatinum(IV), CHEMBL2146192”, the GI50 was 2.76 µM.

Consider “[Bis(aminomethyl)pentamethylenesilane]tetrachloropaltinum(IV), CHEMBL2146204”, for which the GI50 turned out to be 1.23 µM.

Take “cis-Bis[[(trimethylsilyl)methyl]amino]tetrachloroplatinum(IV), CHEMBL2146191”: the GI50 turned out to be 2.86 µM.

Consider “[Bis(aminomethyl)dimethylsilane]tetrachloroplatinum(IV), CHEMBL2146190”, for which the GI50 amounted to 10.2 µM.

In turn, “[Bis(aminomethyl)tetramethylenesilane]tetrachloropaltinum(IV), CHEMBL2146189” displayed a GI50 of 2.85 µM.

Substance “mu-(1,7-nanodiamine-N,N')bis-(cis-aminedichloroplatimum (II)), CHEMBL2146215” came in with a GI50 of 10.2 µM.

For the substance “[Bis(aminomethyl)dimethylsilane]dichloroplatinum (II), CHEMBL2146201”, the GI50 amounted to 21.6 µM.
